PubChem BioAssay (NCI)
This is part of a sample that, as a whole, favours compounds with a hit. Of some 83,000 tested, about 20% had one in any assay.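 Method: cells in 96-well plates; compound added at one concentration; 48 h incubation; percent growth measured; values under 10 scored active.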 A number with no mark means an inactive call. The source made the active and inactive calls.

System: HL-60(TB) leukemia
Test: NCI-60 one-dose screen, 48 h (100 = growth as untreated, 0 = no growth, -100 = all killed)
Details: 10 µM unless noted

| SMILES | growth |
| --- | --- |
| CN(N)c1nc2sc3c(c2c(=O)[nH]1)CCCC3 | 102% |
| O=c1[nH]nnc2c1ncn2C1OC(CO)C(O)C1O (stereo not given) | 25.2% |
| CN1C(=O)N(C)C2(c3ccccc3)n3c(s/c(=C\c4ccccc4)c3=O)=NNC12c1ccccc1 (stereo not given) | 90.1% |
| Oc1ccccc1N=Cc1c(O)ccc2ccccc12 | 8.97% (active) |
| CCCCCCC(CCCC)COC(=O)c1ccc(Cl)cc1 (stereo not given) | 100% |
| CCc1cccc(C)c1NC(=O)c1sc2nc3c(cc2c1N)C(=O)CCC3 | -22.4% (active) |
| N=c1c2c(-c3ccccc3)c(-c3ccccc3)oc2ncn1NC(=O)c1cccnc1 | 99.7% |
| Cc1ccc2c(NCCCN(C)C)c3c(C)nn(C)c3nc2c1 | 32.4% |
| Cc1ccc(S(=O)(=O)n2cc(C(=O)C(=O)N3CCCCC3)c3ccccc32)cc1 | 85% |
| CC[n+]1c(/C=C/C=C2\N(C)c3ccccc3C2(C)C)sc2ccccc21 | -30.3% (active) |
| O=C1Nc2ccc(Br)cc2C1=N/C=c1\[nH]c(=O)/c(=C/c2ccc(Cl)cc2)s1 | 100% |
| COc1cc(OC)c2c(=O)c3c(CC=C(C)C)cc(OC)c(O)c3oc2c1 | 96.7% |
| COc1ccc(/C(=C2/O[C@@H]([C@H]3COC(C)(C)O3)[C@H]3OC(C)(C)O[C@@H]23)c2cc(OC)c(OC)c(OC)c2)cc1O | -0.369% (active) |
| C#C[C@]1(O)CC[C@H]2[C@@H]3CC=C4c5sc(-c6cccc(Br)c6)nc5CC[C@]4(C)[C@H]3CC[C@@]21C | 77.9% |
| O=c1oc2c(C(F)(F)F)cccc2cc1-c1csc(Nc2ccc(OCCF)cc2)n1 | -1.08% (active) |
| C=CCN1C=CC(=O)[C@H](O[Si](C)(C)C(C)(C)C)[C@@H]1/C=C/c1ccccc1 | -33.3% [100 µM] (active) |
| CN1CCN(Cc2ccc(NC(=O)c3cncc(C#Cc4ncc5cnccn45)c3)cc2C(F)(F)F)CC1 | 24.8% |
| O=Nc1c(-c2cccc([N+](=O)[O-])c2)nc2ncccn12 | 0.307% (active) |
| c1ccc(-c2ccc3c(c2)C2(CCNCC2)CN3)cc1 | 93.7% |
| Nc1ccc2c(c1)/C(=N/O)c1cc([N+](=O)[O-])ccc1-2 | 64.1% |

| SMILES | growth |
| --- | --- |
| Nc1ccc(C2=Nc3cccc4cccc(c34)S2)cc1 | 76.7% |
| COc1ccc(/C=c2\c(=O)n(-c3ccccc3)c3nn4c(=O)c(=O)[nH]nc4n23)cc1 | 112% |
| Cn1cc(-c2csc(-c3cn(CCCN4CCOCC4)c4ccccc34)n2)c2cccnc21 | 70.9% |
| CCC(C)(C)c1ccc(OCCCCCCN2CCN(c3ccc(C)c(Cl)c3)CC2)cc1 | 84.5% |
| O=c1[nH]c(=S)[nH]c2nc[nH]c12 | 87% |
| CC(C)[C@H]1CCC2=C3CC[C@]45OC(=O)[C@@]6(CCC(C)(C)C[C@H]64)CC[C@@]5(C)[C@]3(C)CC[C@@]21C | 3.99% [100 µM] (active) |
| Cn1cc(-c2csc(-c3cn(C)c4ccccc34)n2)c2cnccc21 | -41.4% (active) |
| C=C1C(=O)O[C@H]2[C@H]1CC/C(C=Nc1c(N)cc(F)cc1Br)=C\CC[C@@]1(C)O[C@@H]21 | 37.1% |
| CCCCCC[C@@H](O)C/C=C\CCCCCCCC(=O)OCCOC | 156% |
| CCCCOc1ccc(/C(C)=N/Nc2cc(C)nc3ccc(Br)cc23)cc1 | 78.5% |
| Cc1cccnc1NC(=S)Nc1ncccc1C | 136% |
| COc1cccc(CCC(=O)c2cc3c(N)c(C(=O)Nc4cccc(Cl)c4C)sc3nc2C)c1 | 0.884% (active) |
| O=C(Nc1ccc(I)cc1F)c1cc(F)ccc1O | -30.7% (active) |
| CCOC(=O)C(=Cc1cccc(C#N)c1)C(=O)OCC | 27.9% |
| O=C1CS/C(=N/c2nnc(-c3ccc(O)cc3)s2)N1 | 98.8% |
| C=CCn1c(SCC(=O)Nc2ccc(C(=O)/C=C/c3ccc(Cl)cc3)cc2)nnc1-c1ccccc1 | 80.9% |
| CN1CCN(CC(=O)Nc2ccc3ncnc(Nc4ccc(Oc5cccc(C(F)(F)F)c5)c(Cl)c4)c3c2)CC1 | -35.7% (active) |
| COc1ccc(C(O)c2cc3c(N)c(C(=O)Nc4cccc(Br)c4C)sc3nc2C)cc1 (stereo not given) | -41% (active) |
| CC(=O)Oc1cccc(S(=O)(=O)n2cc(C(=O)C(=O)Nc3ccncc3)c3ccccc32)c1 | 56.1% |
| COc1cc(/C=C/c2cc(/C=C/c3ccc(O)c(OC)c3)n(C(N)=O)n2)ccc1O | -25.1% (active) |
